Screens from PubChem BioAssay.
HIF-2a inh: inhibitors of HIF-2a; 786-0 RCC cells HIF-2a reporter, luciferase luminescence, overnight; inhibition, % at 18.8 µM; 360,000 compounds, 0.72% hits;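 active = inhibition of the luminescence signal of 40% or more relative to plate controls, in a single-dose primary screen at 18.75 µM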
C8 TRAIL sens: caspase-8 TRAIL sensitization. NB7+C8 cells + TRAIL, ATPlite viability luminescence. inhibition (viability loss, TRAIL sensitization), % at 10 µM. 360,000 compounds, 1% hits;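 active = compounds causing at least 50% loss of cell viability in the single-dose screen, relative to plate controls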
HSP90 refold inh: blocks HSP90-mediated luciferase refolding in reticulocyte lysate; AID 1789; 290,000 compounds, 0.91% hits; inhibition, % at 5.6 µM; Rabbit reticulocyte lysate, luciferase refolding luminescence, 3 h;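 active = inhibition above the screen-wide mean plus 3 SD, computed separately per campaign, cut at about 16% in these data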;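 note: 0% = DMSO wells and 100% = 60 µM geldanamycin wells; inhibitors lower the luminescence because luciferase stays unfolded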
aSyn UTR inh: MLPCN primary screen, SNCA 5' untranslated region; alpha-synuclein 5'UTR reporter, inhibitor activity; AID 1813; 300,000 compounds, 0.82% hits; inhibition, % (tested at 7.5 µM); in the data active = inhibition above about 60%;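 note: H4 neuroglioblastoma cells stably carrying SNCA 5'UTR luciferase fusion; 0% = DMSO wells and 100% = positive control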
TROY signal inh: blocks TROY-dependent signaling in reporter cells | Q293 LMP1-TROYcd NF-kB luciferase reporter, 4 h | 360,000 compounds, 0.98% hits | inhibition, % at 10 µM;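 active = compounds whose plate-normalised and pattern-corrected inhibition of the luciferase reporter signal at the single screening dose is 50% or more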
TWEAK Fn14 block: TWEAK-Fn14 signaling inhibition | TWEAK-stimulated Fn14 reporter cells, luciferase luminescence, 8 h | inhibition, % at 10 µM | 360,000 compounds, 2% hits; in the data active = inhibition above about 50%
* marks the source's active call; other numbers are inactive results; / = no result given. Compounds with a hit are over-represented: about 3.9% of the library has one in this group of screens.

SMILES	HIF-2a inh	C8 TRAIL sens	HSP90 refold inh	aSyn UTR inh	TROY signal inh	TWEAK Fn14 block
CCC1C(c2cc(OC)c(OC)c(OC)c2)c2cc3c(cc2OC1N1CCCC1)OCO3 (stereo not drawn)	37	28	/	/	30	11
Cc1cc(C(=O)CS(=O)(=O)c2ccccc2)cc(C)c1OC(=O)N(C)C	-179	37	2	-71	60*	30
CC/C=C/CC(=O)N[C@@H](c1ccccc1)[C@@H](O)C(=O)O[C@H]1C[C@@]2(O)[C@@H](OC(=O)c3ccccc3)C3[C@](C)(C(=O)[C@H](OC(C)=O)C(=C1C)C2(C)C)[C@@H](O)C[C@H]1OC[C@@]31OC(C)=O (stereo partly drawn)	-36	15	-1	77*	-14	4
N#Cc1ccc(NC(=S)N2Cc3ccccc3-n3nncc3C2)cc1	14	4	/	/	5	14
CSCCC(c1nnnn1C(C)(C)C)N1CCC2(CC1)C(=O)NCN2c1ccccc1 (stereo not drawn)	12	-16	/	/	-14	3
CC(=O)OC12COC1CC(O)C1(C)C(=O)C(O)C3=C(C)C(O)CC(O)(C(OC(=O)c4ccccc4)C21)C3(C)C (stereo not drawn)	-2	-2	/	/	-2	32
CCC(C)C(=O)N[C@@H](c1ccccc1)[C@@H](O)C(=O)O[C@H]1C[C@@]2(O)[C@@H](OC(=O)c3ccccc3)C3[C@](C)(C(=O)[C@H](OC(C)=O)C(=C1C)C2(C)C)[C@@H](O)C[C@H]1OC[C@@]31OC(C)=O (stereo partly drawn)	22	33	-4	103*	1	38
CCN1CCC2(CC1)NC(CO)(CO)CO2	25	-4	3	-10	7	14
CCC(=Nc1ccc(OC)cc1OC)c1c(O)[nH]c(=O)[nH]c1=O	20	-8	4	28	-1	3
c1ccc(-c2[nH]c(-c3ccccc3)[n+](CC3CO3)c2-c2ccccc2)cc1 (stereo not drawn)	36	20	2	-10	41	80*
O=c1[nH]c2ccccc2n1C1CCN(C(CCc2ccccc2)c2nnnn2C2CCCC2)CC1 (stereo not drawn)	-99	14	/	/	53*	51*
ClCCN(CCCl)c1ccc(-n2cnc3c(Cl)ncnc32)cc1	36	86*	/	/	36	75*
CC(C)CN1Cc2ccccc2-n2nncc2C1	5	-5	/	/	-8	6
O=C1C=C2c3ccccc3CC(C(=O)O)C2CC1 (stereo not drawn)	11	5	/	/	1	7
COc1ccc(C(=O)C2CCCN(CC3CCCCC3)C2)cc1OC (stereo not drawn)	-4	10	/	/	-5	-2
Cc1ccc(S(=O)(=O)N2Cc3cc(N4CCOCC4)ccc3-n3nncc3C2)cc1	3	-12	/	/	-3	-29
CC1CN=C(Nc2ccccc2)S1 (stereo not drawn)	-8	7	-4	-8	5	-8
CCC(=Nc1cc(OC)ccc1OC)c1c(O)[nH]c(=O)[nH]c1=O	30	2	3	71*	1	3
COc1ccc2[nH]c(C)c(CCNCc3cc(OC)c4c(c3)OCO4)c2c1	8	0	/	/	64*	20
C[C@H]1CCC/C=C/[C@@H]2C[C@H](O)C[C@H]2[C@@H](O)/C=C/C(=O)O1	39	42	/	/	-50	61*
CCC(C)c1cnc(CC(C)C)c(=O)n1O (stereo not drawn)	-13	3	/	/	-8	-16
O=c1[nH]c(=S)n(-c2ccc(Br)cc2)c(O)c1C=Nc1ccc(N2CCOCC2)cc1	15	10	2	27	37	48
COc1ccc(-n2nc(C(=O)NCC(=O)N3CCC4(CC3)OCCO4)c3ccccc3c2=O)c(OC)c1	-137	55*	4	-54	-18	-14
CCc1ccc(N2C(=O)NC(=O)/C(=C\C=C\c3ccco3)C2=O)cc1	24	14	1	-11	5	5
Cc1cc(C(=O)OC(C)C(=O)Nc2ccccc2)c(C)n1C1CC1 (stereo not drawn)	13	-14	/	/	10	-14
SMILES	HIF-2a inh	C8 TRAIL sens	HSP90 refold inh	aSyn UTR inh	TROY signal inh	TWEAK Fn14 block
CC(C)C[C@@H]1COc2cccc(N3CCN(C)CC3)c2S(=O)(=O)N1	-2	7	/	/	-17	8
CC(C)(O)/C=C/C(=O)[C@](C)(O)C1[C@H](O)C[C@@]2(C)C3CC=C4C(C[C@H](O)[C@@H](O)C4(C)C)[C@]3(C)C(=O)C[C@]12C (stereo partly drawn)	30	41	/	/	56*	-7
O=C1NC(=S)N(c2ccccc2F)C(=O)/C1=C\c1cccs1	84*	-6	-2	-1	17	29
COc1cc2c(cc1OC)-c1c(OC)c(OC)c(OC)c3ccnc(c13)C2=O	/	/	-1	104*	/	/
Cc1nc2ccccc2c(=O)n1-c1cc([N+](=O)[O-])cc([N+](=O)[O-])c1	4	8	0	10	5	-21
O=C(Cn1cnc2ccccc2c1=O)NCC(=O)N1CCC2(CC1)OCCO2	13	-9	0	-6	-1	8
O=C1NCN(c2ccccc2)C12CCN(C(c1nnnn1C1CCCCC1)C1CC1)CC2 (stereo not drawn)	8	-16	/	/	4	15
CCOc1ccc(-n2c(O)c(C=Nc3ccc(N4CCOCC4)cc3)c(=O)[nH]c2=O)cc1	13	-5	-2	7	/	91*
Cc1cccc(C)c1-n1nnnc1C(c1cc2ccccc2o1)N1CCC(n2c(=O)[nH]c3ccccc32)CC1 (stereo not drawn)	-41	-10	/	/	77*	102*
C=CCNC(=S)N1Cc2cc(Br)ccc2-n2nncc2C1	5	8	/	/	7	1
COc1ccc(C(c2nnnn2-c2c(C)cccc2C)N2CCC3(CC2)C(=O)NCN3c2ccccc2)cc1 (stereo not drawn)	10	18	/	/	19	-46
CCOC(=O)[C@]12Cc3cc(Cl)ccc3[C@H]1N(Cc1ccccc1)C(=O)c1cc(OC)ccc12	37	89*	/	/	29	52*
O=Cc1cn(Cc2ccc(F)cc2)c2ccccc12	10	7	-5	71*	11	22
CCOC(=O)[C@]12Cc3cc4ccccc4cc3[C@H]1N(Cc1ccccc1)C(=O)c1ccccc12	36	67*	/	/	31	68*
O=C1NC(=S)SC1=Cc1ccc(N(CCCl)CCCl)cc1	-76	-12	/	/	41	26
CC1CN=C(Nc2cccc3ccccc23)S1 (stereo not drawn)	-61	-9	1	-35	53*	44
CCC(=O)[C@@H](C)[C@@H](O)[C@H](C)C[C@@H](C)C1OC(=O)C[C@@]2(O)CC=C(C)C(O2)C(C)=CCCC[C@H](O[C@H]2C[C@@H](OC(N)=O)[C@H](O)[C@@H](C)O2)C=C[C@H](C)C[C@H]1C (stereo partly drawn)	-5	46	/	/	29	89*
CN(Cc1cccc(-c2ccncc2)c1)C(=O)Oc1ccc([N+](=O)[O-])cc1	-33	21	/	/	40	33
C[C@]12CCC3C(CCC4=CC(O)CC[C@@]43/C=N/O)C1(O)CCC2C1=CC(=O)OC1 (stereo partly drawn)	31	52*	-2	113*	41	84*
CCC1(CCC(C)C)C(=O)NC(=O)N(c2ccccc2)C1=O (stereo not drawn)	0	-12	/	/	-2	-10
